# Data: ChEMBL document CHEMBL3988442, “University of Dundee, Small-Polar-MMV Screening Library” (2021)
# How the values were obtained:
# [1] = target: T1, Aspartate--tRNA(Asp/Asn) ligase (Mycobacterium tuberculosis (strain ATCC 25618 / H37Rv)) (UniProt P9WFW3); experiment: Assay for Asp RNA synthetase-1 from Mycobacterium tuberculosis; assay type: functional; design: scale not given: direction of the effect not stated beside the values; conditions: 30 µM; note: in the data most compounds retested in dose-response had high values
# T1 sequence (whole entry): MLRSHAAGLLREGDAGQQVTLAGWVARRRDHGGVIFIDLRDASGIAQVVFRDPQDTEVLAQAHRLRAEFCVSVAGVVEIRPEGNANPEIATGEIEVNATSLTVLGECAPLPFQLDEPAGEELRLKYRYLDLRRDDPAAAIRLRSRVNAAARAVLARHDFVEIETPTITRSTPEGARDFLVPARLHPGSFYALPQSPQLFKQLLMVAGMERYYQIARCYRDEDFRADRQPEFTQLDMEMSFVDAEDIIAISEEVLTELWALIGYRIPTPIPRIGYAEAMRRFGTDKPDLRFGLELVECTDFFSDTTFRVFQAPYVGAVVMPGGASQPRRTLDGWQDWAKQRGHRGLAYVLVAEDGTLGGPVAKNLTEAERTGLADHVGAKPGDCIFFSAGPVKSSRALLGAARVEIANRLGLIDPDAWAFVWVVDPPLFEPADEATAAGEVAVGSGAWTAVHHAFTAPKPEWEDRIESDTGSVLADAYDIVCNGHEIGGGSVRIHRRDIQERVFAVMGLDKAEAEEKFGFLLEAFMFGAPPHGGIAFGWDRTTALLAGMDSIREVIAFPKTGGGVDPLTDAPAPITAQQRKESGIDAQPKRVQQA
# [2] = target: Shiga toxin 2 (Escherichia coli O157:H7) (UniProt P09385+P09386); experiment: E. coli 0.157:H7 Shiga Toxin SOP - stx2 screening assay; assay type: functional; design: scale not given: direction of the effect not stated beside the values; conditions: 30 µM
SMILES,Percent Effect [1] [%],Percent Effect [2] [%]
Cn1ncc2c(NCCC34CCCN3CCC4)nc(C3CCCC3)nc21,8.28,-7.47
CC(C)CCN1CCNC(=O)C1CC(=O)N1CCc2sccc2C1 (stereo not given),-3.89,-7.76
Cc1ccccc1-c1cc(C(=O)NCCN2CCCS2(=O)=O)[nH]n1,-2.39,-11.4
COc1cc(CN2CCN(c3cccc(OC)c3)C(=O)C2)cc(OC)c1,-1.98,-8.17
O=C(NCCCn1cccn1)C1(c2ccc(F)cc2)CC1,-8.14,-6.77
COc1cc(CNCc2ccc(NC(=O)NC(C)C)cc2)cc(OC)c1,1.67,-65.1
Cc1nc(CN2CCN(Cc3ccoc3)Cc3cccnc32)cs1,4.04,-1.98
COc1cccc(CNCc2nnc3n2CC(C(F)(F)F)CC3)c1 (stereo not given),-0.0987,-19.1
CCCNCC1(O)CCCN(Cc2cccc(C)c2)C1=O (stereo not given),-0.345,0.574
COCCNC(=O)C1(c2ccccc2C)CCOCC1,-1.82,19.2
Cc1ccccc1CN(C)Cc1nc2c(cnn2C)c(=O)[nH]1,0.633,-4.87
CCc1ccsc1C(=O)N1CCN(C(=O)CC(F)(F)F)CC1,-0.116,-16.6
CNC(=O)CN1CCCC12CCN(C(=O)c1ccsc1)CC2,0.137,-0.413
Cc1ncsc1CCC(=O)N1CCCC[C@H](N(C)C)C1,-3.74,3.62
CS(=O)(=O)N1CCC(C(=O)NCCNc2ncccn2)CC1,-0.962,-1.12
Cc1ccc2cc(CNCCCN3CCOCC3)c(=O)[nH]c2c1,-2.01,-12.7
O=S(=O)(C1CC1)N1CCC2(COCc3cnc(N4CCOCC4)nc32)C1 (stereo not given),-2.06,-56.7
COCCNc1ccc(CNC(=O)Nc2cn[nH]c2)cc1,-0.4,-2.17
Cc1nc(CN2CCCC(Cn3cc(CCO)nn3)C2)c[nH]1 (stereo not given),0.881,-6.46
Cc1nc2ccccc2c(=O)n1CCC(=O)N1CCNC(=O)C1,-5.81,27.4
O=C(NCC1CC1)C1=NOC2(CCN(Cc3ccc4c(c3)OCO4)C2)C1 (stereo not given),2.18,-49.8
Cc1cccc(CN2CCC3(CCCN(C(=O)c4ccsc4)C3)C2=O)n1 (stereo not given),-2.4,-10.9
O=C(NCCc1nnc2n1CCC2)NC1(c2cccc(F)c2)CC1,3.98,-25

SMILES,Percent Effect [1] [%],Percent Effect [2] [%]
COCC1CCN(C(=O)c2cccc(S(=O)(=O)NC3CCCC3)c2)C1 (stereo not given),-0.437,-4.97
CNc1snc(C)c1C(=O)N1CCCC(n2nc(C)cc2C)C1 (stereo not given),-8.77,-3.59
O=C(NCC1CC1)[C@H]1C[C@@H]2CCN(Cc3nccs3)C[C@@H]2O1,-3.13,0.967
Cc1ncsc1C(=O)NCCn1nc2ccccn2c1=O,-1.86,15
Cc1ccc(S(=O)(=O)N2C[C@H]3C[C@H](NC(=O)c4ccnn4C)[C@H]3C2)cc1,0.283,8.81
Cc1ccc(S(=O)(=O)N2C[C@@H]3C[C@@H](NC(=O)C(C)(C)C)[C@@H]3C2)cc1,1.47,6.78
Cc1ncsc1CN1CC[C@H]2C(=O)N(c3ccccc3)CCO[C@H]2C1,-1.84,3.87
COCC(=O)N1CC[C@@H](N2CCOCC2)[C@@H]1Cc1ccccc1,9.38,-28.8
CNC(=O)[C@H]1C[C@@H]2CN(C(=O)Nc3ccc(F)cc3)C[C@H]1O2,-1.56,-24.2
O=C(C1COCCO1)N1CCN(Cc2ccc3c(c2)CCO3)CC1 (stereo not given),1.71,8.81
O=C(c1ccn(-c2cccc(Cl)c2)n1)N1CCN(C2CC2)CC1,-1.64,20.3
Cc1noc(C2CCCCN2C(=O)NC2CCCC2)n1 (stereo not given),5.06,-14.7
COc1ccc(CN(C)CC2CCCN2c2cccnn2)cc1F (stereo not given),0.346,3.14
Cn1cnc2c1CCN(CCS(=O)(=O)c1ccccc1)C2,-1.69,0.397
Cc1cn2c(n1)CCC(NC(=O)c1cc(C(C)C)no1)C2 (stereo not given),-4.01,-5.41
Cc1cccc(CN2C[C@@H]3CN(C(=O)[C@H]4CCCO4)C[C@@H]3C2=O)c1,-6.69,-9.8
Cc1nc(C(=O)N2CCC(Cc3cnc4[nH]ccc4c3)C2)co1 (stereo not given),1.31,62.2
COc1ncccc1C(=O)N1CC[C@H]2C[C@@H](C)O[C@@H]2C1,-1.34,-45
CCN1CCC(CNCc2cc(OC)ccc2OC)C1 (stereo not given),-3.93,-21.3
COc1cc(C)nc(N2CCN(Cc3nccn3C)CC2)n1,-1.39,-9.36
CCOCC1CN(Cc2cccc(C#N)c2)Cc2nccn2C1 (stereo not given),-2.92,-10.3
O=S(=O)(NCCN1CCCCC1Cn1cncn1)c1ccccc1 (stereo not given),1.46,5.96
